Here are results for five compounds from PubChem BioAssay.

The nature of test [1]: small molecules captured by biotinylated probe aFSTL3 – biochemical, small-molecule microarray, fluorescence 635/667, stem cell growth factor project, primary screen (AID 1064).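 Further: measures binding of the biotinylated anti-FSTL3 antibody to printed compounds.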 The conditions noted are these: higher = more signal.
Test [2] is described as follows: binders from COS7 lysate, DM2A8 probe, primary screen, torsin A project, cell lysate, small-molecule microarray, fluorescence 635/667 (AID 1065). The conditions noted are these: higher = more signal, COS7 lysate expressing mutant human TOR1A.
Test [3] in a line: small molecules captured by biotinylated probe aFGF2 – biochemical, small-molecule microarray, fluorescence 635/667, stem cell growth factor project, primary screen (AID 1067).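 Further: measures binding of biotinylated aFGF2 protein to printed compounds on slides; z-score merges feature fluorescence and signal-to-noise across triplicate slides.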 The conditions noted are these: higher = more signal.
Test [4] is described as follows: small molecules captured by biotinylated probe aFGF10 – biochemical, small-molecule microarray, fluorescence 635/667, stem cell growth factor project, primary screen (AID 1071).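 Further: score merges 667 nm spot intensity and signal to noise from triplicate slides.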 The following applies: higher = more signal.
The target of test [5] is Neurogenic locus notch homolog protein 2 (Homo sapiens) (UniProt Q04721). Nature of the test: small molecules binding Notch2 protein – biochemical, small-molecule microarray, 635 nm fluorescence, stem cell growth factors, primary screen (AID 1073). The conditions noted are these: higher = more signal.
Test [6] deals with Pro-neuregulin-1, membrane-bound isoform (Homo sapiens) (UniProt Q02297). Kind of test: small molecules binding neuregulin-1 protein – biochemical, small-molecule microarray, fluorescence 635/667, psychiatric disease protein project, primary screen (AID 1075).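 Further: score combines 667 nm spot fluorescence with signal to noise.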 The conditions noted are these: NRG1 binding, 635 nm fluorescence, higher = more signal.
Test [7] deals with Neuregulin-1 EGF-like domain. Kind of test: small molecules binding NRG1 EGF domain – biochemical, small-molecule microarray, 635 nm fluorescence, primary screen (AID 1081).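 Further: binding of the protein to compounds printed on small-molecule microarray slides.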 The conditions noted are these: higher = more signal.
Test [8] is described as follows: FRG1 expression reporter modulators in myotubes – cell-based, C2C12 myotubes, firefly/Renilla luciferase, luminescence, FRG1 inhibition for FSHD, primary screen (AID 1084). The conditions noted are these: FRG1 promoter luciferase, higher = more signal, called active from +8 up or from −8 down.
Test [9] in a line: small molecules captured by biotinylated probe aFST – biochemical, small-molecule microarray, fluorescence 635/667, stem cell growth factor project, primary screen (AID 1086).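 Further: score merges 667 nm fluorescence with signal-to-noise of each printed compound spot.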 The following applies: higher = more signal.
Test [10] can be described thus: binders of probe aHhip on microarray, primary screen, stem cell growth factor project, biochemical, small-molecule microarray, fluorescence 635/667 (AID 1087).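 Further: score merges spot fluorescence at 667nm with spot signal to noise ratio.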 The following applies: higher = more signal.
The test system of test [11] is PRMT1 (protein arginine N-methyltransferase 1). Nature of the test: small molecules binding arginine methyltransferase PRMT1 – biochemical, small-molecule microarray, 635 nm fluorescence, primary screen (AID 1088).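 Further: binding of Prmt1 protein to compounds spotted on small-molecule microarray slides.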 The following applies: higher = more signal.
The nature of test [12]: growth effects on S. cerevisiae YJM789 – YJM789 clinical isolate, OD600, 24 h, basal, primary screen (AID 1089).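 Further: growth of clinical yeast isolate S. cerevisiae YJM 789 seeded 1000 cells per well; test concentration not given here.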 The following applies: higher = more signal, called active from +8 up or from −8 down.
The nature of test [13]: S. pombe growth modifiers, basal conditions – strain 972, OD600, 24 h, no modulator, primary screen (AID 1090).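 Further: basal condition with compound alone and no growth modifier present; test concentration not given here.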 The conditions noted are these: S. pombe 972 growth, higher = more signal, called active from +8 up or from −8 down.
Test [14] can be described thus: budding yeast growth modifiers under rapamycin – strain BY4716, OD600, 96 h, primary screen (AID 1091). Further: test concentration not given here. The conditions noted are these: S. cerevisiae BY4716 + rapamycin, higher = more signal, called active from +8 up or from −8 down.
Test [15] addresses Torsin-1A-interacting protein 2 (Homo sapiens) (UniProt Q8NFQ8). Kind of test: small molecules binding lysate-expressed LULL1 – cell lysate, human LULL1 lysate, 635/667 nm fluorescence, primary screen (AID 1092).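 Further: score merges per-feature 667 nm fluorescence with signal-to-noise.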 The conditions noted are these: small-molecule microarray, hLULL1 lysate binding, 635 nm fluorescence; higher = more signal.
Test [16] in a line: optical density change of DRC41 E. coli – strain DRC41, OD650, 24 h, E. coli filamentation project, primary screen (AID 1093).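 Further: MC1000 strain lacking acrAB efflux and sulA so SOS filamentation is blocked; test concentration not given here.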 The conditions noted are these: E. coli DRC41 growth, higher = more signal, called active from +8 up or from −8 down.
The nature of test [17]: probe aLefty2 binding to arrayed compounds – biochemical, biotinylated probe, 635/667 nm fluorescence, primary screen (AID 1094).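 Further: score merges spot fluorescence near 667 nm with spot signal-to-noise ratio.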 The following applies: small-molecule microarray, higher = more signal.
Test [18] relates to Noggin (protein binding on small-molecule microarray). Kind of test: small molecules binding Noggin protein – biochemical, 635/667 nm fluorescence, primary screen (AID 1095).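 Further: score merges 667 nm feature fluorescence with signal to noise over triplicate slides.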 The conditions noted are these: 635 nm fluorescence, higher = more signal.
Test [19] deals with Neurogenic locus notch homolog protein 3 (Homo sapiens) (UniProt Q9UM47). Nature of the test: small molecules binding NOTCH3 protein – biochemical, 635/667 nm fluorescence, primary screen (AID 1096). The conditions noted are these: small-molecule microarray, 635 nm fluorescence, higher = more signal.
Test [20] in a line: probe aEGFR binding to arrayed compounds – biochemical, biotinylated probe, 635/667 nm fluorescence, primary screen (AID 1097).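 Further: probe is a biotinylated anti-EGFR antibody binding compounds printed on slides; score combines fluorescence near 667 nm and signal to noise of each spot.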 The following applies: small-molecule microarray, higher = more signal.

Values joined by “and” are separate entries in the source; they are usually repeats but may differ in a detail not shown here. Equal entries are not always repeated. Active and inactive are the calls of the source.

Chain of Neurogenic locus notch homolog protein 2 (Homo sapiens) (Q04721 whole entry, looked up, canonical isoform): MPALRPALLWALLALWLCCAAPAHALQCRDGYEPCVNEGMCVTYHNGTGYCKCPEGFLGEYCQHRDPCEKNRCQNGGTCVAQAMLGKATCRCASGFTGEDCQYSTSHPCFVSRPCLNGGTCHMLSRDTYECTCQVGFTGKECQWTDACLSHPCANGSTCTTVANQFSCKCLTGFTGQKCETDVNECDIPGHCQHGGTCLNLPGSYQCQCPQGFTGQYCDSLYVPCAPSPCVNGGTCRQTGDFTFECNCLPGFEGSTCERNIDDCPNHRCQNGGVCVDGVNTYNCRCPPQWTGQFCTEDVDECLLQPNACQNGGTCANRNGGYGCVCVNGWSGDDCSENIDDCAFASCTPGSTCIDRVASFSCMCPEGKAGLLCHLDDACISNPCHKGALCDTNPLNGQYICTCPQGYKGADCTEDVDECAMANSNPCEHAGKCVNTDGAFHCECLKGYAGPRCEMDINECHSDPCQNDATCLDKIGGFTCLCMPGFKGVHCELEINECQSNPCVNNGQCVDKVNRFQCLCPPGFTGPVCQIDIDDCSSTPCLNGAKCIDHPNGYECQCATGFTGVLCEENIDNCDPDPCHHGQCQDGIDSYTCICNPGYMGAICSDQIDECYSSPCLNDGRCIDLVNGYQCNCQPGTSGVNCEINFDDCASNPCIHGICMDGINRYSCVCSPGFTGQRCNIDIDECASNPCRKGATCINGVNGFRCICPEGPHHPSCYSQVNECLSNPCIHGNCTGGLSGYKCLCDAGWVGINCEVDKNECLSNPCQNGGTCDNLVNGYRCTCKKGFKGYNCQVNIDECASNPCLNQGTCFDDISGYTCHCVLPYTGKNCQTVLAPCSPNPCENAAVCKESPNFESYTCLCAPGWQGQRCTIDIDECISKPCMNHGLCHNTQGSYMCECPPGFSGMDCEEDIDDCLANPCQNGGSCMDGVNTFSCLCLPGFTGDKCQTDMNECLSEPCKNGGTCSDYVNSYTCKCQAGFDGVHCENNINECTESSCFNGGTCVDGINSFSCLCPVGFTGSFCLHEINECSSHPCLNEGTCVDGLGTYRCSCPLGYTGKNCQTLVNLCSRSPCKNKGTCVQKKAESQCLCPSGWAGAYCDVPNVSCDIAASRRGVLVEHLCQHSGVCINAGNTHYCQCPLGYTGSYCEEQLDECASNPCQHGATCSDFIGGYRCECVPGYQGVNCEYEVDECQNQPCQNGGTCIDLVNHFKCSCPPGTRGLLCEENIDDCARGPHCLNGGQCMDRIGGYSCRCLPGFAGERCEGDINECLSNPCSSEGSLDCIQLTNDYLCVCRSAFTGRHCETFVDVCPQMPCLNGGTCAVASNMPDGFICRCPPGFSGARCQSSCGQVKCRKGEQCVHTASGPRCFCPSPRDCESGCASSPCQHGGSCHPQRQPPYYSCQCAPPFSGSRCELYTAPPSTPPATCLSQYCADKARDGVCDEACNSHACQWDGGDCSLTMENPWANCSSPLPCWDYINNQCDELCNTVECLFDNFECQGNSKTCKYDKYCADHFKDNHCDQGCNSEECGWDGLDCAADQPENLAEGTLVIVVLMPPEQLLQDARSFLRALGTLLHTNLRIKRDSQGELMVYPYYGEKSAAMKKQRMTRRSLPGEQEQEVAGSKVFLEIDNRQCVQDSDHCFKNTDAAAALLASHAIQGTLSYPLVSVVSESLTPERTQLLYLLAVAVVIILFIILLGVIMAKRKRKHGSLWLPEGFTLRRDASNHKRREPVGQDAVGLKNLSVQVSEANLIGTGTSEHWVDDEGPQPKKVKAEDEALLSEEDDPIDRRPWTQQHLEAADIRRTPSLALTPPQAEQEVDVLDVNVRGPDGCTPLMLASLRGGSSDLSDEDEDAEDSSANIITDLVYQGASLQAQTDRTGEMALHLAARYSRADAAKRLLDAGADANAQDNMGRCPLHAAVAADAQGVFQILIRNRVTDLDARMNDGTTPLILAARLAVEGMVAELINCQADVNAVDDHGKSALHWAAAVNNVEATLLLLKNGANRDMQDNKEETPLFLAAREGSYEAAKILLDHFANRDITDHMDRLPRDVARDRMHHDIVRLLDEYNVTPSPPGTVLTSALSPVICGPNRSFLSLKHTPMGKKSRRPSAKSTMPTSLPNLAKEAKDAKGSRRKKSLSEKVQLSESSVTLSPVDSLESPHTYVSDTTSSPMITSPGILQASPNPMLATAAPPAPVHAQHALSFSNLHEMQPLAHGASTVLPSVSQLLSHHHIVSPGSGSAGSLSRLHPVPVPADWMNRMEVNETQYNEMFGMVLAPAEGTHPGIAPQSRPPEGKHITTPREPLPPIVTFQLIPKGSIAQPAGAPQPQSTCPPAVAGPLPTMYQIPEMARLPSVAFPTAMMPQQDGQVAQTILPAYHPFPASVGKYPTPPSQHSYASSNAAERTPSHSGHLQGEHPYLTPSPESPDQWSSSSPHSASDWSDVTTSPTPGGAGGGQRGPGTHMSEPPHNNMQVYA
Chain of Neurogenic locus notch homolog protein 3 (Homo sapiens) (Q9UM47 whole entry, looked up): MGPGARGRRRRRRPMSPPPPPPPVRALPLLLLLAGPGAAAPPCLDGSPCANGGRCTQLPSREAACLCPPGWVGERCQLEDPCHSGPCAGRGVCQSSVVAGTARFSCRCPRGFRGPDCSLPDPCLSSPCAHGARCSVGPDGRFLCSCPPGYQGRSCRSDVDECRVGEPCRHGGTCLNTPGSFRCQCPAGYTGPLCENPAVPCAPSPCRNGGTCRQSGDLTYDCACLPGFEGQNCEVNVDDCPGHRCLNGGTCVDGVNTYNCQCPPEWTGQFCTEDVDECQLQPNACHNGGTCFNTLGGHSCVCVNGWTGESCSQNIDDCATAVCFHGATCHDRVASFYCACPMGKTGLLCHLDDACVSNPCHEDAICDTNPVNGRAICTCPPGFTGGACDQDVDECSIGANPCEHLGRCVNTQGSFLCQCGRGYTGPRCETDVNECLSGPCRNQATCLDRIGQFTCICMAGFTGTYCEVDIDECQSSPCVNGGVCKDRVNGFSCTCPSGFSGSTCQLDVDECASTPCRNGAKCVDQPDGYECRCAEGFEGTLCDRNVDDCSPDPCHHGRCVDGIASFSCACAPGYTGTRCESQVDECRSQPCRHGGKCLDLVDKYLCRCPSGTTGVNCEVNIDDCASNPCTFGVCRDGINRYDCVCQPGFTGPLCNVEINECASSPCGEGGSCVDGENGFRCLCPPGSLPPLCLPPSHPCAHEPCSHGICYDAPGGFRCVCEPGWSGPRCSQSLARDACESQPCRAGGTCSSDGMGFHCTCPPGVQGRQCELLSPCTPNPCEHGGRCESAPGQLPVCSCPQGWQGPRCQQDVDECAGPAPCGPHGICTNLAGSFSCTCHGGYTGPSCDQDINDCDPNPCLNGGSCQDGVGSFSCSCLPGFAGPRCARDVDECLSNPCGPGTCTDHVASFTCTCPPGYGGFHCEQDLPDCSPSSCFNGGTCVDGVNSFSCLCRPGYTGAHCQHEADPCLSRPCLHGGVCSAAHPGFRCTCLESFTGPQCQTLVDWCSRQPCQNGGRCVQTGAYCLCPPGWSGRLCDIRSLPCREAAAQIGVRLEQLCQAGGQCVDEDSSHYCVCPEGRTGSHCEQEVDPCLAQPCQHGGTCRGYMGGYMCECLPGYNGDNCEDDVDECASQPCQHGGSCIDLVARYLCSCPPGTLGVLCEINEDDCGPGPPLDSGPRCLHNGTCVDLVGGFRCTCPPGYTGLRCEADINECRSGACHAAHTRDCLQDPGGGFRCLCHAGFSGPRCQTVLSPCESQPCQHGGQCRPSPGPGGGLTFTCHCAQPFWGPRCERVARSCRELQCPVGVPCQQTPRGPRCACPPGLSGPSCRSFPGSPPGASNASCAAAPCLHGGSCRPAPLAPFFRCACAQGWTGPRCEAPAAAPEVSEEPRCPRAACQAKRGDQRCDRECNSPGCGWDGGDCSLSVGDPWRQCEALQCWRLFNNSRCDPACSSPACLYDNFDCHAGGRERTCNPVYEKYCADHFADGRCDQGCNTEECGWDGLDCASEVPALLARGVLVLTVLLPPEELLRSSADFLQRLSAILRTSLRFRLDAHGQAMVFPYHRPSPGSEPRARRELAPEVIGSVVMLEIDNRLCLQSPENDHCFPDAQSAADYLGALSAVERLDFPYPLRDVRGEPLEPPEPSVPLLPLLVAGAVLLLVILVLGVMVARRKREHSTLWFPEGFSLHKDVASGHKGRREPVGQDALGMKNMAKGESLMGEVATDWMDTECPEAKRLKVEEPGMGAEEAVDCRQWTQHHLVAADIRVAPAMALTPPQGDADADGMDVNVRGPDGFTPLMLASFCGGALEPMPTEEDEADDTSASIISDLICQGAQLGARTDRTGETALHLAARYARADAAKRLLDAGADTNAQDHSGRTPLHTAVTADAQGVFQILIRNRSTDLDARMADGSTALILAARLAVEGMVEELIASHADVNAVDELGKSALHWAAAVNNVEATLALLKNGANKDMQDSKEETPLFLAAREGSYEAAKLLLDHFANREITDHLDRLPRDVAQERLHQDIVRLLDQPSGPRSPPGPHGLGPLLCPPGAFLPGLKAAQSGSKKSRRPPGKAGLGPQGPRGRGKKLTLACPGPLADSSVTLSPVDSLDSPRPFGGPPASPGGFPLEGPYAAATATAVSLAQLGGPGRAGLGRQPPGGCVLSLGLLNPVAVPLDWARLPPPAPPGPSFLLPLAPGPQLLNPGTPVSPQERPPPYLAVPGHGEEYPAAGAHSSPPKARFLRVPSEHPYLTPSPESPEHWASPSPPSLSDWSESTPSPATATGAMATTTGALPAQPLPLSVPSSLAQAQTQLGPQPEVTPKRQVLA

For `CC(C)=NOC[C@@H](O)COCc1ccco1`, the composite z-score in test [1] was -0.0008; in test [2] it was 2.26; in test [3], -0.0924; in [4], 0.0026; in [5], -1.37; in test [6] it was 0.126. For the same compound, the composite z-score in test [7] was -0.603; in test [9], -0.549; in test [10] it was -0.0645; in test [11], -0.697; in test [15] it was -0.151; in [17], -0.122. Also, the composite z-score in test [18] is 0.301; in [19], -1.45; in test [20] it was -0.147. Further, the z-score in [8] was 0.929 (inactive); in [12] it was 0.848 (inactive); in [13] it was 0.174 (inactive); in [14], 0.746 (inactive); in [16], 0.358 (inactive).
Turning to `C=CCN(CCCC)C(=O)C1N(c2c(Cl)cccc2CO)C(=O)C2C(C(=O)O)C3C=CC21O3` (stereo not given), the composite z-score in test [1] is 1.38 and 0.489; in test [2] it was -0.331 and -0.392; in [3], -0.247 and -0.307; in test [4], -0.842 and -1.3; in [5] it was -1.17 and -1.13; in [6], -0.909 and 0.0849. For the same compound, the composite z-score is -0.981 and 0.374 in test [7]; -0.931 and -0.719 in [9]; -0.412 and -0.323 in [10]; -0.502 and 0.174 in [11]; -1.27 and 3.03 in test [15]; -0.0948 and -0.113 in [17]. Also, the composite z-score was -2.38 and -0.509 in test [18]; -1.73 and -0.0461 in [19]; -0.308 and -0.0286 in test [20]. In addition, the z-score in test [8] is 0.183 (inactive) and -0.987 (inactive); in [12], 0.381 (inactive) and 0.588 (inactive); in test [13] it was -0.162 (inactive) and -0.186 (inactive); in test [14], 0.258 (inactive) and -0.535 (inactive); in [16], 0.455 (inactive) and 3.02 (inactive).
As for `C=C[C@@H](OC)[C@H](O)c1ccc(OCCO)cc1`, the composite z-score in test [1] is -0.145 and 0.184; in test [2], -0.492 and -1.23; in [3], -0.206 and -0.178; in test [4], -0.976 and -0.915; in test [5], -1.07 and -1.57; in test [6], -0.748 and -0.394. For the same compound, the composite z-score in test [7] is -0.0048 and 0.0968; in test [9], -0.984 and -1.26; in test [10], -0.236 and -0.196; in test [11] it was 0.194 and -0.0886; in test [15] it was 1.5 and -0.567; in test [17], -0.0466 and -0.0666. Further, the composite z-score is -0.902 and -0.131 in test [18]; -0.19 and -0.876 in test [19]; -0.383 and -0.265 in test [20]. The z-score in test [8] was 1.74 (inactive) and 0.386 (inactive); in test [12], -0.0303 (inactive) and -2.64 (inactive); in test [13] it was 0.331 (inactive) and -1.68 (inactive); in test [14], -0.603 (inactive) and -0.883 (inactive); in test [16], -0.443 (inactive) and 2.25 (inactive).
With `C=CCN(C(=O)C(c1cccs1)N(C(=O)/C=C\C(=O)O)C(C)(C)CO)C(C)(C)C` (stereo not given), the composite z-score is -0.0667 and 0.0338 in [1]; -0.543 and -0.24 in test [2]; 0.0929 and -0.126 in test [3]; -0.433 and -0.781 in [4]; -1.07 and -0.925 in test [5]; 1.32 and 1.05 in [6]. The composite z-score was 1.27 and 1.24 in test [7]; -0.114 and -0.867 in [9]; -0.0994 and -0.385 in test [10]; -0.381 and 0.182 in test [11]; 2.89 and 0.484 in test [15]; -0.141 and -0.147 in test [17]. Moreover, the composite z-score is -1.52 and -1.23 in [18]; -0.97 and -0.967 in test [19]; -0.128 and -0.292 in test [20]. Also, the z-score in test [8] was -1.03 (inactive) and -1.13 (inactive); in [12] it was -1.81 (inactive) and -2 (inactive); in test [13], -1.45 (inactive) and -1.15 (inactive); in test [14] it was -0.429 (inactive) and -0.373 (inactive); in test [16], 2.02 (inactive) and 1.22 (inactive).
Regarding `C=CC[C@@H](O)c1ccc(O)c2ccccc12`, the composite z-score in test [1] was 0.16 and -0.247; in [2] it was 0.571 and 0.234; in test [3], -0.0422 and -0.0676; in test [4], 0.184 and 0.262; in [5], 0.116 and 0.328; in test [6] it was 0.66 and 0.282. Besides, the composite z-score in [7] was 1.18 and 1.26; in test [9], 0.42 and 0.0926; in [10], 0.72 and -0.0237; in [11] it was 1.57 and 1.49; in test [15], 1.01 and 0.0783; in [17] it was -0.0511 and -0.0812. In addition, the composite z-score in test [18] was 1.1 and 0.869; in test [19], 1.11 and 1.1; in test [20] it was 0.0153 and -0.0531. For the same compound, the z-score in test [8] was 0.0604 (inactive) and 1.27 (inactive); in [12], -22 (active) and -23.3 (active); in test [13] it was -20 (active) and -20.4 (active); in test [14] it was 6.56 (inactive) and 5.68 (inactive); in test [16], 1.92 (inactive) and 0.416 (inactive).
